# Experimental data reported in the supplement of paper PMC10681739.
# Assays:
# ETS1 [1] = molecular target: T1, ETS1 (UniProt P14921); test: ETS1 binding intensity (PBM fluorescence), ETS1 alone (arbitrary fluorescence units); higher = stronger binding; conditions: ETS1 concentration 1 nM; RUNX1 concentration 0 nM
# T1 sequence: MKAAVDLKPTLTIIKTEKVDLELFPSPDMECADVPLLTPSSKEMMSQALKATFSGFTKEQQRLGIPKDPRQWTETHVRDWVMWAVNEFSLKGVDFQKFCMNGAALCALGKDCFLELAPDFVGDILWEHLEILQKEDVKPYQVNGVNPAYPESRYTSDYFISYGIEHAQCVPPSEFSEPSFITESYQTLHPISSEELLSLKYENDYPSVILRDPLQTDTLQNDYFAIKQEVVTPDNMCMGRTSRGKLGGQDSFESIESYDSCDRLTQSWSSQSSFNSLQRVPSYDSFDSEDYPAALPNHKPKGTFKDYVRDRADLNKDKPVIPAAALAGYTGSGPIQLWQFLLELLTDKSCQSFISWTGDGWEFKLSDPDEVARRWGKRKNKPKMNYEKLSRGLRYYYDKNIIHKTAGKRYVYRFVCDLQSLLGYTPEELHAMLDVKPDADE
# RUNX1 [2] = molecular target: RUNX1 (UniProt Q01196); test: RUNX1 binding intensity (PBM fluorescence), RUNX1 alone (arbitrary fluorescence units); higher = stronger binding; conditions: RUNX1 concentration 2 nM; ETS1 concentration 0 nM
# Procedure: (§1)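 Cooperative gcPBM on 36-bp genomic probes with neighbouring ETS1 and RUNX1 sites. Recombinant human RUNX1 (2 nM) was incubated alone or with ETS1 (25 nM) and detected with anti-RUNX1 antibody plus Alexa488 secondary. Values are medians over 4 replicate spots; the RUNX1+ETS1 data were normalised to the RUNX1-only data. The probes sit in constant array flanks that are not printed.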
# ETS1 [3] = molecular target: T1, ETS1; test: ETS1 binding intensity (PBM fluorescence) in presence of RUNX1, normalised to ETS1-only experiment (arbitrary fluorescence units); higher = stronger binding; conditions: ETS1 concentration 1 nM; RUNX1 concentration 25 nM
# RUNX1 [4] = molecular target: RUNX1 (UniProt Q01196); test: RUNX1 binding intensity (PBM fluorescence) in presence of ETS1, normalised to RUNX1-only experiment (arbitrary fluorescence units); higher = stronger binding; conditions: RUNX1 concentration 2 nM; ETS1 concentration 25 nM
# Procedure: as §1
# 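Throughout, for RUNX1 binding intensity (PBM fluorescence) in presence of ETS1, normalised to RUNX1-only experiment: Full-length recombinant human ETS1 or RUNX1 bound to double-stranded 36-bp genomic probes on microarrays, detected by protein-specific primary antibody and Alexa488 secondary, spot fluorescence as median of four replicate spots.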
# 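Throughout, for RUNX1 binding intensity (PBM fluorescence), RUNX1 alone: Full-length recombinant human RUNX1 bound to double-stranded 36-bp genomic probes on a high-density microarray, scored as Alexa488 fluorescence per spot via anti-RUNX1 antibody, median of four replicate spots.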
# Sequence of RUNX1 (Q01196 whole entry): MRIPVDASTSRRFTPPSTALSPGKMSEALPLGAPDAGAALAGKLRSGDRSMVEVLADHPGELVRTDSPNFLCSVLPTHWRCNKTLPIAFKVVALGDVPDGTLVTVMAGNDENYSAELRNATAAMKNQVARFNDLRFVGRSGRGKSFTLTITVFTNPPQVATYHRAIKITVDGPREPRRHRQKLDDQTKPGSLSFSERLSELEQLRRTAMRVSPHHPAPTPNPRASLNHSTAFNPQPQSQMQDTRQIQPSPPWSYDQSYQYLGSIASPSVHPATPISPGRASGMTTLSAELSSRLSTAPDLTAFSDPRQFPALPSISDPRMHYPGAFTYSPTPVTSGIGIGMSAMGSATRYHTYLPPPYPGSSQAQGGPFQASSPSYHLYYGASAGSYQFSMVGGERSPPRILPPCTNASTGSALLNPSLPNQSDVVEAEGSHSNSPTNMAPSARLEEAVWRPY
Sequence,ETS1 binding intensity (ETS1 [1]),RUNX1 binding intensity (RUNX1 [2]),ETS1 binding intensity (ETS1 [3]),RUNX1 binding intensity (RUNX1 [4])
TCCCTCCTTCCGCTCTGGTTTTGTGGTTGCTTGCTG,902,1490,1620,3330
TGCACGGTAAGCAGGAAGCTGCGGCCGAGCTGAGTC,2020,687,3120,1030
GACATGCTCCGGAAGCTTGAGGTTTTAACGTTAAGG,2040,734,5030,1390
CGGTCAGGTCGCAGGAAACCACAGCGGCAGCGCGGC,732,1370,1870,1840
TGGCTTATCCTAACAGGAAGTGGTTTATCTGATCCT,16100,767,31300,2390
TGATGCACTTCCTGAGGGCCCGCATGTGGTAAACAC,495,834,880,1480
GGGCGGAAGTGCGTCACTATGTCCGACCCGCAGTGC,1630,706,2050,1010
GCGCAGGTCCCGGATGTTGCGGACAGTATGAGGCAA,3250,661,4560,1570
AACAGCTTCCGGCACGGGGGCTGTGGTTGTGTTGGA,670,790,1130,1530
AACAAACCGGATGGGGTTGCCACCCGCAATCTTGTC,2030,826,5130,2140
GTGGCTATGGGAAGTGGGGTGCGGTTTCTGCCGGGG,554,1340,3070,1670
ACTGAACAAACCGGATGTGGTTCCCACCTGCAATCT,25000,850,29500,11400
GAGTCTACAGCGGAAGCCACCACATGCCCCACCCCC,4820,904,5330,1200
GGCGCGGGCTGCTTCCGGTCTGCGGGCCTGAGGAGG,5650,672,5010,1770
GAGGACGCGGAAGTCCTTCTTGCGGGGCGGAGCTAG,891,664,840,890
CTCCCACATCCGAAGCGGCGCAACCCACAACAGCCT,445,1120,344,1620
GGCCGGCTTCCGGGGCGGGTGGAAAGGAGCCACAAG,501,750,498,1260
CAACTGACCGGACAGAACACAGCCACAAAACACGAG,512,944,507,824
GTTGCCCCACTTCCTGCCAGTGGTTTTTGGTTGGCC,2660,944,4220,4040
TCGGCGGATATGAAAAAAAGTCCGTGGTCACGTGCA,475,730,582,877

Sequence,ETS1 binding intensity (ETS1 [1]),RUNX1 binding intensity (RUNX1 [2]),ETS1 binding intensity (ETS1 [3]),RUNX1 binding intensity (RUNX1 [4])
AGGCCCACCTGCTGCGGATGTGGTCTCTGTGTGTGC,2340,774,6240,1340
ATCTCAACTAGGAAATGTTTTTGTGACCACAAAGGG,620,958,2310,949
CTAGGCCACCGGAAGTCTCCGCAGTGGTTTTGCAAA,14900,762,25800,1610
GCAGCATTTCCTGACTTCTTCGCCCCTGTGGTTGCA,440,850,480,1690
GAGTGACTGCTAACGGATGTGTGGTTTCTTTAGTTT,2000,926,6590,1470
GCGAAAAACGCGGAAATGCGGTGGCGGCGGCCCGCT,885,721,1190,1210
AGGCAGCACAGGAAGTTATAACCACATGTACACTTG,3790,781,11900,1960
TTCAGTCCTGGTTTCCTGTGGTTCTAGGATCTTTAT,903,828,957,1440
GACTTCCTGTTGAAGATTGGCCTCTGCGGTACCACG,951,2700,2350,9740
CAGATCTGAAAGGGAAGTGGTTTCAAGAGGGTTCTT,967,729,1130,865
ACGAGGTTGGCCTCATCCGGTGGTTTTCGCAGCACG,1290,837,1280,1710
GGGCAGGCCGGATGTGGGAGACCACAAAGCCCAAGG,5360,820,27500,9010
CAGAGAGCGGACTTCCGCGACGCGGGTAAGCCGGGC,498,670,368,894
GGCGGAAGCTGCCGCTGCCTTGCGCCCCCACACACG,640,818,685,1040
TTTTGCCCAACAGGATGTGGTTTCTAAAGCAGACGG,6620,1290,31600,18500
CTTCTGGCGGAAGCGGCACAAGCCGCAGTACAGCGC,1070,738,2370,1190
CTTAGTGTTTGAGGATGTGGGTTTTACAATCAGATC,845,769,2490,1310
AACTTCCGAGGGAACTAACTGGTTTTAACCACATTG,367,886,923,1190
TGCATGTGCAGCAGAGGAAACCACAAGTTATTCCCT,557,1110,1560,1600
GTCCTCTTCCTGTCCCCCAGGTGGGCATGTGGTTTG,519,988,751,1790
